Our source for the z-score and composite z-score values is PubChem BioAssay.

Structures are written as SMILES. Activity calls are given as the source filed them. Unless noted, no rule for the calls is given here.

Experiment [1] in a line: resazurin metabolic signal in HepG2 cells – cell-based, resazurin fluorescence, 24 h, PK04 Diversity Set, profiling panel (AID 1172). Also: test concentration not given here. The note with it: HepG2 viability, higher = more signal.
The nature of experiment [2]: budding yeast growth changes without added modifier – OD600, strain BY4716, 24 h, basal condition, primary screen (AID 1173). Particulars: S. cerevisiae BY4716 growth, OD600, 24 h; higher = more signal, called active from +8 up or from −8 down.
Experiment [3] can be described thus: viability profiling in MM1S myeloma cells – cell-based, resazurin fluorescence, basal, 24 h, PK04 Diversity Set, profiling panel (AID 1174).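 Also: MM1S multiple myeloma cell line; test concentration not given here.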 The note with it: higher = more signal, called active from +8 up or from −8 down. (Resazurin is reduced to fluorescent resorufin, in cell work by metabolically active cells.)
The target in experiment [4] is Dihydroorotate dehydrogenase (quinone), mitochondrial (Plasmodium falciparum (isolate 3D7)) (UniProt Q08210). The experiment is described as follows: inhibition of P. falciparum DHODH – biochemical, C-terminal His tag, absorbance 600 nm, primary screen (AID 1175).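 Also: recombinant parasite enzyme with a five histidine tag at its C terminus; test concentration not given here.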 The note with it: PfDHODH enzyme, DCIP absorbance 600 nm; higher = more signal, called active from +8 up or from −8 down.

Experiment [5] is described as follows: inhibition of PAO1 biofilm formation – strain PAO1, LB-PBS medium, absorbance 600 nm, primary screen (AID 1176). Also: test concentration not given here. Particulars: P. aeruginosa PAO1 growth/biofilm, A600, 12 h; higher = more signal.
A short description of experiment [6]: growth modulation of vineyard yeast isolate – strain RM11-1a, OD600, basal, 24 h, primary screen (AID 1177).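 Also: cultures grown under basal conditions with no added stressor; test concentration not given here.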 The note with it: S. cerevisiae RM11-1a growth, OD600, 24 h; higher = more signal, called active from +8 up or from −8 down.
Experiment [7] is described as follows: growth of efflux-deficient E. coli DRC39 – strain DRC39, OD650, 24 h, E. coli filamentation inducers, primary screen (AID 1178).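 Also: growth measured as culture turbidity by optical density at 650 nm; test concentration not given here.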 The note with it: E. coli DRC39 acrAB, higher = more signal, called active from +8 up or from −8 down.
A short description of experiment [8]: growth of efflux-deficient E. coli DRC39 – strain DRC39, OD650, 48 h, E. coli filamentation inducers, primary screen (AID 1179).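 Also: screen aims at cell division blockers that make cells filament.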 The note with it: E. coli DRC39 delta-acrAB growth, higher = more signal, called active from +8 up or from −8 down.
The nature of experiment [9]: viability profiling in RPMI8226 myeloma cells – cell-based, resazurin fluorescence, basal, 24 h, PK04 Diversity Set, profiling panel (AID 1180).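 Also: RPMI8826 multiple myeloma cell line at 5000 cells per well; test concentration not given here.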 Particulars: higher = more signal.
Experiment [10] addresses E3 ubiquitin-protein ligase XIAP (Homo sapiens) (UniProt P98170). Kind of experiment: small molecules binding XIAP protein – biophysical, small-molecule microarray, fluorescence 635 nm, primary screen (AID 1181).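 Also: score merges 667 nm emission and signal to noise over triplicate slides.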 The note with it: higher = more signal.

Dihydroorotate dehydrogenase (quinone), mitochondrial (Plasmodium falciparum (isolate 3D7)), sequence (Q08210 whole entry, looked up): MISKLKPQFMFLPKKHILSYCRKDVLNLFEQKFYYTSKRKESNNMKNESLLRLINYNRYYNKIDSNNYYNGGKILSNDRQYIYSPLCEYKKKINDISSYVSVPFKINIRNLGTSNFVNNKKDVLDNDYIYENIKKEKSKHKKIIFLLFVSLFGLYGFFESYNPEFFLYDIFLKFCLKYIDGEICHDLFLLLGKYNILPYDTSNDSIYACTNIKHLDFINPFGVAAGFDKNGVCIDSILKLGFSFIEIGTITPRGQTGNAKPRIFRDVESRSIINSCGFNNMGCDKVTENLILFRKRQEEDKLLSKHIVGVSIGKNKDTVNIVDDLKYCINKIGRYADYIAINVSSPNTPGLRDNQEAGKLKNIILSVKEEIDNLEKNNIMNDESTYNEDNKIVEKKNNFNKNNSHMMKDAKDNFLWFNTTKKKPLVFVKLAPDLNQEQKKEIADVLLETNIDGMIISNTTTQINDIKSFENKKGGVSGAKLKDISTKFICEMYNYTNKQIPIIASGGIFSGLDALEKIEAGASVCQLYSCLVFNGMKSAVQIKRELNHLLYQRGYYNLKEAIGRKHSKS
E3 ubiquitin-protein ligase XIAP (Homo sapiens), sequence (P98170 whole entry, looked up): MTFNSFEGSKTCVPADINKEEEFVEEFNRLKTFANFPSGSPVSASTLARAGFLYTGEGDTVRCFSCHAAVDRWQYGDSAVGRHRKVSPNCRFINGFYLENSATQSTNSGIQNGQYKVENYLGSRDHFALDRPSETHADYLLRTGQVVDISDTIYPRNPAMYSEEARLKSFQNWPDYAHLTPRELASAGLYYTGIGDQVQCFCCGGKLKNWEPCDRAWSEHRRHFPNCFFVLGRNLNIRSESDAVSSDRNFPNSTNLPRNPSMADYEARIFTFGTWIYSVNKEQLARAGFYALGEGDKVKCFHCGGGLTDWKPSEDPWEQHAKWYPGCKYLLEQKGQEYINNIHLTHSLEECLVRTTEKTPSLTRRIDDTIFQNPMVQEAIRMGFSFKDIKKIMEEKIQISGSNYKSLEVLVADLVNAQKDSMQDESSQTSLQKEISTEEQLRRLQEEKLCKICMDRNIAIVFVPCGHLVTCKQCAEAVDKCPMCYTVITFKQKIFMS

For `CCN(CC)c1ccc(N2CC=CC34O[C@@H]5/C=C\CCCOC(=O)C5[C@H]3C(=O)N(CCO)[C@@H]4C2=O)cc1` (stereo not given in full), the z-score in experiment [1] was -1.46; in experiment [2], 0.245 (inactive); in experiment [3] it was -0.0391 (inactive); in experiment [5], -0.606 (inactive); in [6], 0.747 (inactive); in [7] it was -1.16 (inactive). Further, the z-score in [8] is -1.26 (inactive); in experiment [9], 0.547. For the same compound, the composite z-score was 0.174 (inactive) in experiment [4] and 0.56 in [10].
Turning to `NCCCCCNC(=O)[C@@H]1C[C@@H]2C(=O)NCC(=O)N2[C@@H]1c1ccc(O)cc1`, the z-score in [1] is 0.0154; in experiment [2] it was -0.54 (inactive); in experiment [3], 0.236 (inactive); in experiment [5] it was 0.227 (inactive); in [6], 0.225 (inactive); in experiment [7], 0.121 (inactive). Also, the results for the z-score in [8] and in experiment [9] were 0.654 (inactive) and -0.9, respectively. Further, the results for the composite z-score in [4] and in experiment [10] were -1.28 (inactive) and 0.348, respectively.
With `O=C(O)[C@@]1(CCS(=O)(=O)c2ccccc2)COC(c2ccc(OCCCO)cc2)=N1`, the z-score in [1] was 0.444; in experiment [2] it was 0.0291 (inactive); in [3] it was -0.21 (inactive); in [5], -0.347 (inactive); in [6], -0.197 (inactive); in experiment [7], -0.43 (inactive). The z-score in experiment [8] is -0.216 (inactive); in experiment [9], 0.0149. In addition, the composite z-score was 0.0614 (inactive) in [4] and 0.0767 in experiment [10].
For `CC(=O)NCCCC[C@@H]1NC(=O)[C@@H]2C[C@H](C(=O)NCCCCN(C)C)[C@H](c3cccc(OCCO)c3)N2C1=O`, the z-score was 1.03 in [1]; 0.108 (inactive) in experiment [2]; -0.721 (inactive) in [3]; -0.875 (inactive) in [5]; 0.0173 (inactive) in [6]; 0.374 (inactive) in experiment [7]. Moreover, the results for the z-score in [8] and in experiment [9] were 0.313 (inactive) and 0.507, respectively. In addition, the composite z-score is -0.446 (inactive) in [4] and -0.404 in experiment [10].
For the compound `CCCCCC1=C2CNC(CCC)(C(=O)OC)C=C2C(C)C1=O` (stereo not given), the z-score is -1.08 in [1]; 0.381 (inactive) in experiment [2]; -1.34 (inactive) in experiment [3]; 0.796 (inactive) in [5]; 0.891 (inactive) in [6]; 0.0107 (inactive) in [7]. Besides, the z-score was 0.56 (inactive) in experiment [8] and -0.888 in experiment [9]. Moreover, the figures for the composite z-score in [4] and in [10] were -1.62 (inactive) and 0.347, respectively.
As to `O=C1O[C@H](c2ccccc2)[C@H](c2ccccc2)N2[C@H]1[C@@H](C(=O)N1CCN(c3ncccn3)CC1)[C@]1(C(=O)Nc3ccc(C#CC4=CCCCC4)cc31)[C@H]2c1ccc(O)cc1`, the z-score is 1.03 in experiment [1]; 0.866 (inactive) in [2]; 0.0054 (inactive) in experiment [3]; 0.902 (inactive) in experiment [5]; 2.46 (inactive) in experiment [6]; 0.105 (inactive) in experiment [7]. Besides, the z-score in experiment [8] is 0.557 (inactive); in [9], -0.441. Further, the composite z-score in [4] is -0.457 (inactive); in experiment [10] it was -0.0559.
Take `C=CC[C@]1(C(=O)NCCCOC)N=C(c2ccc(OCCCO)cc2)O[C@H]1c1ccccc1N=[N+]=[N-]`: the z-score is 0.632 in experiment [1]; 0.215 (inactive) in experiment [2]; -0.894 (inactive) in experiment [3]; 1.79 (inactive) in experiment [5]; 0.571 (inactive) in experiment [6]; 0.961 (inactive) in [7]. The z-score in [8] is -0.615 (inactive); in experiment [9] it was -1.04. Moreover, the composite z-score in experiment [4] is 1.1 (inactive); in experiment [10], 0.262.
In the case of `CN(C)CCCNC(=O)[C@@]1(C)c2ccccc2C(=O)N(Cc2cc(F)cc(C(F)(F)F)c2)[C@H]1c1ccc(CO)cc1`, the z-score in [1] is 0.101; in experiment [2], -0.84 (inactive); in [3], 0.079 (inactive); in [5] it was 0.264 (inactive); in [6], -1.11 (inactive); in experiment [7], 0.706 (inactive). Moreover, the results for the z-score in [8] and in [9] were -0.175 (inactive) and -0.406, respectively. Also, the composite z-score in experiment [4] is -0.478 (inactive); in experiment [10] it was -0.0079.
In the case of `CC(C)(C)OC(=O)CC[C@@]1(C(N)=O)N=C(c2ccc(OCCCO)cc2)O[C@@H]1c1ccccc1`, the z-score in experiment [1] was -0.175; in [2], -0.63 (inactive); in experiment [3] it was -0.121 (inactive); in [5], 0.469 (inactive); in experiment [6], -0.412 (inactive); in experiment [7], -0.352 (inactive). In addition, the z-score in experiment [8] is -1.12 (inactive); in experiment [9], -0.359. The composite z-score in [4] was 0.0187 (inactive); in [10] it was -0.18.
Consider `CCCCC(=C=CC[C@@H](O)c1ccccc1OCCO)CCO`, for which the z-score in [1] is -0.202; in experiment [2], -2.07 (inactive); in [3], 0.684 (inactive); in [5], 0.118 (inactive); in experiment [6] it was 0.853 (inactive); in experiment [7] it was 0.132 (inactive). Besides, the z-score is -0.0575 (inactive) in experiment [8] and -0.552 in [9]. In addition, the values for the composite z-score in experiment [4] and in [10] were -0.782 (inactive) and -0.24, respectively.
As to `O=C1OCCC/C=C\[C@H]2OC34C=CCN(Cn5nnc6ccccc65)C(=O)[C@H]3N(CCO)C(=O)[C@@H]4C12` (stereo not given in full), the z-score in experiment [1] was -0.345; in experiment [2], -0.0322 (inactive); in experiment [3], 0.158 (inactive); in [5], 0.469 (inactive); in [6], 0.821 (inactive); in experiment [7], 0.254 (inactive). The z-score is -0.146 (inactive) in [8] and 0.0966 in experiment [9]. In addition, the composite z-score was 1.16 (inactive) in experiment [4] and 0.213 in experiment [10].
In the case of `COCCOC(=O)N1C(=O)[C@@]2(c3cc(C#CCCO)ccc31)[C@H](C(=O)N1CCN(c3ncccn3)CC1)[C@H]1C(=O)O[C@H](c3ccccc3)[C@H](c3ccccc3)N1[C@@H]2c1ccccc1OCCO`, the z-score in [1] is 0.906; in experiment [2], 0.674 (inactive); in experiment [3] it was 0.399 (inactive); in [5] it was -0.116 (inactive); in experiment [6] it was 1.36 (inactive); in experiment [7], 0.111 (inactive). Further, the z-score in experiment [8] is -0.776 (inactive); in [9], 0.485. The composite z-score in experiment [4] is -0.237 (inactive); in [10] it was -0.0312.
